Measured values from PubChem BioAssay.
Calls of active or inactive are those of the source.

Assays:
[1] = test system: PRMT1 (protein arginine N-methyltransferase 1); experiment: small molecules binding arginine methyltransferase PRMT1 – biochemical, small-molecule microarray, 635 nm fluorescence, primary screen (AID 1088); conditions: higher = more signal;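 further: binding of Prmt1 protein to compounds spotted on small-molecule microarray slides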
[2] = growth effects on S. cerevisiae YJM789 – YJM789 clinical isolate, OD600, 24 h, basal, primary screen (AID 1089); conditions: higher = more signal, called active from +8 up or from −8 down;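 further: growth of clinical yeast isolate S. cerevisiae YJM 789 seeded 1000 cells per well; test concentration not given here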
[3] = S. pombe growth modifiers, basal conditions – strain 972, OD600, 24 h, no modulator, primary screen (AID 1090);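 further: basal condition with compound alone and no growth modifier present; test concentration not given here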; conditions: S. pombe 972 growth, higher = more signal, called active from +8 up or from −8 down
[4] = budding yeast growth modifiers under rapamycin – strain BY4716, OD600, 96 h, primary screen (AID 1091); further: test concentration not given here; conditions: S. cerevisiae BY4716 + rapamycin, higher = more signal, called active from +8 up or from −8 down
[5] = molecular target: Torsin-1A-interacting protein 2 (Homo sapiens) (UniProt Q8NFQ8); experiment: small molecules binding lysate-expressed LULL1 – cell lysate, human LULL1 lysate, 635/667 nm fluorescence, primary screen (AID 1092); conditions: small-molecule microarray, hLULL1 lysate binding, 635 nm fluorescence; higher = more signal;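 further: probe is lysate of COS7 cells overexpressing human LULL1; score merges per-feature 667 nm fluorescence with signal-to-noise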
Torsin-1A-interacting protein 2 (Homo sapiens), sequence (Q8NFQ8 whole entry, looked up): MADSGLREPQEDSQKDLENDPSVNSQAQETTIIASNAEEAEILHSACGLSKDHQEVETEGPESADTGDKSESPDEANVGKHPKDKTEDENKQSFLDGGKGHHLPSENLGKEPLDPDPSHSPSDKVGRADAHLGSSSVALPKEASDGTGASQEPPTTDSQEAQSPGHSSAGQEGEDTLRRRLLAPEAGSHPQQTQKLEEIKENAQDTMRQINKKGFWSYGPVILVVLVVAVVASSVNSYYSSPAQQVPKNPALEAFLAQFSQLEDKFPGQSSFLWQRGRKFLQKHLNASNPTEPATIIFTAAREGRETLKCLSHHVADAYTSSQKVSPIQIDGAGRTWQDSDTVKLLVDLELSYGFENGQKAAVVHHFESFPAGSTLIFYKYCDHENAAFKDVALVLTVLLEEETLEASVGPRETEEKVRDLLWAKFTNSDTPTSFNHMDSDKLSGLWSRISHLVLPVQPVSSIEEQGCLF

[6] = optical density change of DRC41 E. coli – strain DRC41, OD650, 24 h, E. coli filamentation project, primary screen (AID 1093);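 further: MC1000 strain lacking acrAB efflux and sulA so SOS filamentation is blocked; test concentration not given here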; conditions: E. coli DRC41 growth, higher = more signal, called active from +8 up or from −8 down
[7] = probe aLefty2 binding to arrayed compounds – biochemical, biotinylated probe, 635/667 nm fluorescence, primary screen (AID 1094); conditions: small-molecule microarray, higher = more signal;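 further: score merges spot fluorescence near 667 nm with spot signal-to-noise ratio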
[8] = test system: Noggin (protein binding on small-molecule microarray); experiment: small molecules binding Noggin protein – biochemical, 635/667 nm fluorescence, primary screen (AID 1095); conditions: 635 nm fluorescence, higher = more signal;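 further: score merges 667 nm feature fluorescence with signal to noise over triplicate slides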
[9] = molecular target: Neurogenic locus notch homolog protein 3 (Homo sapiens) (UniProt Q9UM47); experiment: small molecules binding NOTCH3 protein – biochemical, 635/667 nm fluorescence, primary screen (AID 1096); conditions: small-molecule microarray, 635 nm fluorescence, higher = more signal
Neurogenic locus notch homolog protein 3 (Homo sapiens), sequence (Q9UM47 whole entry, looked up): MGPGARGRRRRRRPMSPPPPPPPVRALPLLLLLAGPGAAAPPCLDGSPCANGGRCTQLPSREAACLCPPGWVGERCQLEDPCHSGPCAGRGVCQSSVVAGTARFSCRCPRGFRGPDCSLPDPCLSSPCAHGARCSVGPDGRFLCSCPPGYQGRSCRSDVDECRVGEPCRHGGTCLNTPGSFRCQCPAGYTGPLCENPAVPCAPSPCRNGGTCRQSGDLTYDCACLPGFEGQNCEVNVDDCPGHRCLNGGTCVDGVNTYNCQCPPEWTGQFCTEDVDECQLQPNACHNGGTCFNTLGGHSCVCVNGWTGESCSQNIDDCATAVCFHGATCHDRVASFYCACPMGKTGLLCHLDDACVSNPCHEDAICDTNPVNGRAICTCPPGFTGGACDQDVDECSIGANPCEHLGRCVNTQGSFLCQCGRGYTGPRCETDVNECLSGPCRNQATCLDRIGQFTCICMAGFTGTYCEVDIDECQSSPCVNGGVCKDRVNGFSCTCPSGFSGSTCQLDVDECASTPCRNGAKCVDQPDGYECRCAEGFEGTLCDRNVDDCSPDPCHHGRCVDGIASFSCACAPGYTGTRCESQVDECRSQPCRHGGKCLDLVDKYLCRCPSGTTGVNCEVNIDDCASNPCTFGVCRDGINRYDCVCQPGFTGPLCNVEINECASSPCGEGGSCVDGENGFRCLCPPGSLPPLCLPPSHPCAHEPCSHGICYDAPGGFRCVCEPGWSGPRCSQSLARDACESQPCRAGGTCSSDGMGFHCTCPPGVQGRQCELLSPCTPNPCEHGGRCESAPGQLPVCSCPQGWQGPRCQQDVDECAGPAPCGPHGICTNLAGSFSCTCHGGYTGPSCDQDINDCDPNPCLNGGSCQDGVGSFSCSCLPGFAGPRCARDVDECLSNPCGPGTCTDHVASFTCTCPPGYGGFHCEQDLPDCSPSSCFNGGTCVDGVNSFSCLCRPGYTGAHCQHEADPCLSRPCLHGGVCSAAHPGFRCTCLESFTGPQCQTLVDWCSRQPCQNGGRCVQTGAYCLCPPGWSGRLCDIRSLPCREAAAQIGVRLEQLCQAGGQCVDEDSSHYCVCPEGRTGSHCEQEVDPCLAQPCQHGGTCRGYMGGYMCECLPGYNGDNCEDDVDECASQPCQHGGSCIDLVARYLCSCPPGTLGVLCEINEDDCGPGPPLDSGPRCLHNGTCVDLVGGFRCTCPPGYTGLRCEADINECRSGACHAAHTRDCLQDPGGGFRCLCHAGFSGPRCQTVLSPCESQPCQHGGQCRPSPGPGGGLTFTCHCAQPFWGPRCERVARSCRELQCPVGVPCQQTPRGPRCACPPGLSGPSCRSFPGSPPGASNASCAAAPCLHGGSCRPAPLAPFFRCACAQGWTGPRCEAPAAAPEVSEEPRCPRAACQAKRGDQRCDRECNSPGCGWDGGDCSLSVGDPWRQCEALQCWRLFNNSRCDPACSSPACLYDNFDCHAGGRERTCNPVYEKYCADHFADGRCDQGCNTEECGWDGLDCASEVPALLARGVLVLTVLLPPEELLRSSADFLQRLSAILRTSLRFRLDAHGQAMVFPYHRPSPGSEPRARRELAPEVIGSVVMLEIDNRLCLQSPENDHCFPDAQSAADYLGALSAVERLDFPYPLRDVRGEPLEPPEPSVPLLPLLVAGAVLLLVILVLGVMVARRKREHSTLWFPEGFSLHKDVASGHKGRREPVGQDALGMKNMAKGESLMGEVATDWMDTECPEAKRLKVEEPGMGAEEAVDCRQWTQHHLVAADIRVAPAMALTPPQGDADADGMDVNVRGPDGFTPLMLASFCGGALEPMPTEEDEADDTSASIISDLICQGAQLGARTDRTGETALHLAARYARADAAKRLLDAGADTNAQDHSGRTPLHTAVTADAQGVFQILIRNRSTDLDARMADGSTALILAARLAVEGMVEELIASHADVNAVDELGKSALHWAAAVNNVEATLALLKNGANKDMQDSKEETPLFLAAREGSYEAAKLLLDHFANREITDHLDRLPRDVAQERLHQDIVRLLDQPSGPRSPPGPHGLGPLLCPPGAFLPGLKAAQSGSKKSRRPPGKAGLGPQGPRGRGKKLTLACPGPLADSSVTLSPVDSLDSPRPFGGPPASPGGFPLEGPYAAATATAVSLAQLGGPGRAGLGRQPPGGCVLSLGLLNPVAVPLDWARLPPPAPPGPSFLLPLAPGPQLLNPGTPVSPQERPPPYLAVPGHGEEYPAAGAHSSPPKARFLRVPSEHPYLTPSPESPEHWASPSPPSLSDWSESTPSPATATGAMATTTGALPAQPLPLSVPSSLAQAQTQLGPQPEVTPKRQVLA

[10] = probe aEGFR binding to arrayed compounds – biochemical, biotinylated probe, 635/667 nm fluorescence, primary screen (AID 1097); conditions: small-molecule microarray, higher = more signal;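 further: probe is a biotinylated anti-EGFR antibody binding compounds printed on slides; score combines fluorescence near 667 nm and signal to noise of each spot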
[11] = test system: Plasmodium falciparum Sir2 (PF13_0152, Sir2A); experiment: Plasmodium falciparum Sir2A binding compounds – biochemical, small-molecule microarray, 635 nm fluorescence, primary screen (AID 1098); conditions: fluorescence 635 nm, higher = more signal;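 further: score merges spot fluorescence intensity with its signal-to-noise ratio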
[12] = probe aDKK1 binding to arrayed compounds – biochemical, biotinylated probe, 635/667 nm fluorescence, primary screen (AID 1099); conditions: small-molecule microarray, higher = more signal;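 further: score merges 667nm spot fluorescence with signal to noise across triplicate slides; reference of the scale not given here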
[13] = probe aCHRDL2 binding to arrayed compounds – biochemical, biotinylated probe, 635/667 nm fluorescence, primary screen (AID 1100); conditions: small-molecule microarray, higher = more signal
[14] = change in splice reporter luminescence, either direction, cell-based, HEK293, spliceosome inhibition project, primary screen (AID 1101); conditions: HEK293 splicing luciferase reporter, 24 h, higher = more signal, called active from +8 up or from −8 down;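 further: HEK293 cells carrying a splicing-competent luciferase reporter gene; test concentration not given here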
[15] = molecular target: Fibroblast growth factor 10 (Homo sapiens) (UniProt O15520); experiment: compounds binding fibroblast growth factor 10 – biochemical, small-molecule microarray, 635 nm fluorescence, primary screen (AID 1102); conditions: FGF10 binding, fluorescence 635 nm, higher = more signal
Fibroblast growth factor 10 (Homo sapiens), sequence (O15520 whole entry, looked up): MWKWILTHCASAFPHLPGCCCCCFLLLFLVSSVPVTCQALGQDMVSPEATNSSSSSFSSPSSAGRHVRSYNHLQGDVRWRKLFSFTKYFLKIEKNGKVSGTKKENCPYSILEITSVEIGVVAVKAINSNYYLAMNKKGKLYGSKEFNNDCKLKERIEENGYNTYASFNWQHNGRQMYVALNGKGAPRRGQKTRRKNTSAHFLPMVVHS

[16] = test system: glycogen synthase kinase-3 (GSK3A per assay name; protocol says GSK3B); experiment: compounds binding glycogen synthase kinase-3 – biochemical, small-molecule microarray, 635 nm fluorescence, GSK3A, primary screen (AID 1103); conditions: fluorescence 635 nm, higher = more signal; further: the record names both GSK3A and GSK3B
[17] = molecular target: Epidermal growth factor receptor (Homo sapiens) (UniProt P00533); experiment: compounds binding epidermal growth factor receptor – biochemical, small-molecule microarray, 635 nm fluorescence, primary screen (AID 1104); conditions: EGFR binding, higher = more signal;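 further: score merges 667 nm emission intensity with spot signal to noise over triplicate slides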
Epidermal growth factor receptor (Homo sapiens), sequence (P00533 whole entry, looked up): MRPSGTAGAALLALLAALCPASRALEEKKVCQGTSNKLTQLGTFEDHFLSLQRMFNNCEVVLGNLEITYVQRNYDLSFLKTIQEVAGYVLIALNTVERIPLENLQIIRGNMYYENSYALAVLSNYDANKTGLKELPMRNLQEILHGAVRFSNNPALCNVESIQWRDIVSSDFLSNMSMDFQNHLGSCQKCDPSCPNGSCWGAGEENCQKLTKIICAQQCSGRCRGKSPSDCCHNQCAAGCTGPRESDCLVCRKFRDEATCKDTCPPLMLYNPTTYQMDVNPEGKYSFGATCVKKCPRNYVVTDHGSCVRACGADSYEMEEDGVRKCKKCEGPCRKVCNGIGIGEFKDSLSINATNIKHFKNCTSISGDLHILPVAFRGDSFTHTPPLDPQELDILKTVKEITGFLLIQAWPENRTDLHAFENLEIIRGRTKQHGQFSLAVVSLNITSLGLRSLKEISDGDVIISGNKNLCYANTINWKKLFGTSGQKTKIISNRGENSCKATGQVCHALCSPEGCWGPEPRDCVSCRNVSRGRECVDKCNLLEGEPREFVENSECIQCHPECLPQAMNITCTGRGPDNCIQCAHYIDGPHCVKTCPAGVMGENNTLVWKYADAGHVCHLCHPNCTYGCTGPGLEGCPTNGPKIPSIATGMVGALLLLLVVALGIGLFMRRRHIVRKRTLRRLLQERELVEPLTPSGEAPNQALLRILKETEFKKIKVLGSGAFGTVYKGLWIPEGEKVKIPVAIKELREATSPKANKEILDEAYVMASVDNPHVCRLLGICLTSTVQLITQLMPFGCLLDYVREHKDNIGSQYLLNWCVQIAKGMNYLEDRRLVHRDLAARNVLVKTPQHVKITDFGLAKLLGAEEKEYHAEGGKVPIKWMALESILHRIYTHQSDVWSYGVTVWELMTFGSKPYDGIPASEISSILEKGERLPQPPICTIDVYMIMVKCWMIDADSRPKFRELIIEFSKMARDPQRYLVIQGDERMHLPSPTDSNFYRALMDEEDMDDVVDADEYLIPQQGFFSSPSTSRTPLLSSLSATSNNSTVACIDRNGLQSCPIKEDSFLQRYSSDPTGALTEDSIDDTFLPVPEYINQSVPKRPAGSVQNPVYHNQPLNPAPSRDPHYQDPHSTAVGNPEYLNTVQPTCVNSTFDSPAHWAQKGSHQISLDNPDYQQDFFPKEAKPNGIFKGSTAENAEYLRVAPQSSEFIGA

[18] = molecular target: Follistatin-related protein 3 (Homo sapiens) (UniProt O95633); experiment: compounds binding follistatin-related protein 3 – biochemical, small-molecule microarray, 635 nm fluorescence, primary screen (AID 1105); conditions: FSTL3 binding, higher = more signal;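 further: score merges emission near 667 nm and signal to noise per printed spot across three slides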
Follistatin-related protein 3 (Homo sapiens), sequence (O95633 whole entry, looked up): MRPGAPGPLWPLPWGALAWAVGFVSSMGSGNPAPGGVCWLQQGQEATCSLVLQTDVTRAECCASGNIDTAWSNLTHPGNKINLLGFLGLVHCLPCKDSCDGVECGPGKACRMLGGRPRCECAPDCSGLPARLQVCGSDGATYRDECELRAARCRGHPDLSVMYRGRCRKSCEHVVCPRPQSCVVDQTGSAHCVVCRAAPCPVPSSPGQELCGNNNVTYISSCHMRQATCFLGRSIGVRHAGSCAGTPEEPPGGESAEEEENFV

[19] = molecular target: Dickkopf-related protein 1 (Homo sapiens) (UniProt O94907); experiment: small molecules binding DKK1 protein – biochemical, small-molecule microarray, 635 nm fluorescence scan, primary screen (AID 1106); conditions: higher = more signal;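 further: score merges emission near 667 nm with signal to noise over three replicate slides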
Dickkopf-related protein 1 (Homo sapiens), sequence (O94907 whole entry, looked up): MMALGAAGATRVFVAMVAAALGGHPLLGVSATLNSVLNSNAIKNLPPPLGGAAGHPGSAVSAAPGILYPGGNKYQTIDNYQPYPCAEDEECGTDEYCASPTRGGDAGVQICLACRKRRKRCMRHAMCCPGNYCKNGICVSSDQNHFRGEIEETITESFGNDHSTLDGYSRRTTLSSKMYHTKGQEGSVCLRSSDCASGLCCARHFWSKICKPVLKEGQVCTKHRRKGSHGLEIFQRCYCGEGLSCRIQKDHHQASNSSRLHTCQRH

[20] = test system: Inhibin beta A chain (activin A); experiment: small molecules binding activin A – biochemical, small-molecule microarray, 635 nm fluorescence scan, primary screen (AID 1107); conditions: INHBA, higher = more signal;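 further: mouse activin A protein probed at 4.33 µg/mL on printed slides; score merges bound-protein fluorescence near 667 nm with spot signal-to-noise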

| Compound | composite z-score [1] | z-score [2] | z-score [3] | z-score [4] | composite z-score [5] | z-score [6] | composite z-score [7] | composite z-score [8] | composite z-score [9] | composite z-score [10] | composite z-score [11] | composite z-score [12] | composite z-score [13] | z-score [14] | composite z-score [15] | composite z-score [16] | composite z-score [17] | composite z-score [18] | composite z-score [19] | composite z-score [20] |
| --- | --- | --- | --- | --- | --- | --- | --- | --- | --- | --- | --- | --- | --- | --- | --- | --- | --- | --- | --- | --- |
| COc1ccc(C(=O)Nc2cccc(CN3C(=O)[C@@]4(O[C@@H](CC(=O)N(CCO)Cc5ccccc5)[C@H]([Si](C)(C)c5ccc(OC)cc5)[C@H]4C)c4ccccc43)c2)cc1 | 0.931 | -1.42 (inactive) | -0.9 (inactive) | 2.85 (inactive) | 1.94 | 0.904 (inactive) | -0.175 | 0.8 | 0.487 | -0.201 | 1.4 | -0.566 | -0.0709 | -2.23 (inactive) | -0.0511 | 0.196 | 0.0627 | 0.823 | 0.26 | 0.636 |
| COCCCNC(=O)[C@@H]1c2ccccc2C(=O)N(C2Cc3ccccc3C2)[C@H]1c1ccc(CO)cc1 | 1.17 | 0.0011 (inactive) | -0.471 (inactive) | -0.559 (inactive) | 1.74 | 0.935 (inactive) | -0.0237 | 0.163 | -0.0847 | -0.0549 | 0.122 | 0.299 | 0.186 | 0.0141 (inactive) | 0.639 | 1.04 | 0.172 | 0.121 | 0.447 | 0.952 |
| C=CCOC(=O)[C@H]1[C@@H]2C(=O)O[C@@H](c3ccccc3)[C@@H](c3ccccc3)N2[C@@H](c2ccc(OCCOC(=O)[C@H]3C[C@H]4C(=O)N[C@@H](CCCCNC(C)=O)C(=O)N4[C@H]3c3cccc(OCCO)c3)cc2)[C@]12C(=O)Nc1ccc(I)cc12 | 1.55 | 1.15 (inactive) | 1.14 (inactive) | 4.54 (inactive) | 2.18 | 1.44 (inactive) | -0.431 | 1.87 | 1.1 | -0.336 | 1.14 | -0.886 | -0.887 | -1.5 (inactive) | 1.49 | 0.677 | 0.463 | 1.43 | 0.719 | 0.0677 |
| CCc1cccc(NC(=O)O[C@H]2[C@H](OC(=O)Nc3ccccc3)[C@H](OC(=O)Nc3ccccc3)[C@@H](OC)O[C@@H]2CO)c1 | 1.5 | 1.22 (inactive) | 1.72 (inactive) | 8.61 (active) | 3.48 | -0.728 (inactive) | 0.0166 | 0.349 | 1.08 | -0.0968 | 1.41 | 0.22 | 0.55 | -0.376 (inactive) | 1.51 | 1.24 | -0.0045 | 0.833 | -0.186 | 0.444 |
| CC(C)[Si]1(C(C)C)OCc2cc(-c3ccc(-c4ccc(Cl)c(Cl)c4)o3)nc(CCc3ccccc3)c21 | -0.45 | -0.773 (inactive) | -3.07 (inactive) | 0.952 (inactive) | 0.797 | 1.15 (inactive) | -0.19 | 0.0365 | -0.428 | -0.218 | 0.508 | -0.0914 | -0.17 | -2.1 (inactive) | 0.187 | -0.181 | -0.833 | 0.169 | 0.32 | 0.536 |
| O=C1OCC=C[C@H]2OC34C=CCN(c5ccc6ccccc6c5)C(=O)[C@H]3N(CCCCCO)C(=O)[C@@H]4[C@@H]12 (stereo not given in full) | -0.6 | -0.594 (inactive) | -0.955 (inactive) | -0.515 (inactive) | 3.68 | 0.198 (inactive) | 0.306 | -1.65 | -1.04 | -0.177 | 1.88 | 0.07 | 0.878 | -0.57 (inactive) | -1.17 | -1.55 | -1.44 | -1.56 | -1.41 | -0.255 |
| COCCOC(=O)N1C(=O)[C@@]2(c3ccccc31)[C@H](c1ccc(OCCO)cc1)N1[C@H](c3ccccc3)[C@H](c3ccccc3)OC(=O)[C@H]1[C@@H]2C(=O)N1CCCCCCC1 | 1.54 | 0.178 (inactive) | 0.182 (inactive) | 2.92 (inactive) | 5.18 | -0.504 (inactive) | 1.83 | 2.45 | 1 | 1.43 | 2.35 | 3.24 | 1.9 | -1.59 (inactive) | 1.76 | 1.46 | 2.03 | 1.76 | 2.62 | 1.89 |
| CC(C)C[C@@H]1NC(=O)[C@@H]2C[C@H](C(=O)NCCCCCC[N+](C)(C)C)[C@H](c3cccc(OCCO)c3)N2C1=O | 1.58 | -0.632 (inactive) | 0.806 (inactive) | 0.24 (inactive) | 3.23 | -0.209 (inactive) | -0.135 | -0.143 | 0.766 | -0.0572 | 1.78 | -0.294 | 0.512 | -0.261 (inactive) | 0.225 | 0.221 | -0.138 | -0.168 | 0.449 | 0.327 |
| CCC(CC)C(O)C1C=CC2C(=O)N(c3ccccc3)C(=O)C2N1Nc1ccc([N+](=O)[O-])cc1 (stereo not given) | 1.53 | -0.255 (inactive) | 1.27 (inactive) | 1.28 (inactive) | 3 | -0.27 (inactive) | 0.323 | 0.0809 | 1.07 | 0.277 | 0.629 | 1.02 | 0.638 | -0.16 (inactive) | 0.632 | 1.21 | 0.102 | 0.393 | -0.351 | 0.761 |
| CCOC(=O)C1=C[C@@H](C(C)(C)C)N(S(=O)(=O)c2ccc(C)cc2)[C@H]1c1ccc(C)cc1 | 1.54 | -0.582 (inactive) | 0.0598 (inactive) | 0.632 (inactive) | 3.25 | -1.38 (inactive) | 0.273 | 0.552 | 1.02 | 0.157 | 0.772 | 0.46 | 0.517 | -0.598 (inactive) | 1.3 | 0.995 | 0.78 | 1.26 | 0.541 | 0.516 |
